Compound activity: PubChem, National Center for Advancing Translational Sciences (NCATS)
Hits are enriched below; roughly 19% of the tested compounds scored in any of these assays.
KB-V1 MDR tox: kills drug-selected multidrug resistant KB-V1 cells | KB-V1 MDR cells viability, CellTiter-Glo, 72 h | hit rate 3.4% among 400,000 | Potency, µM (doses to about 46.1 µM), most hits filed as cytotoxic; further: nearly all actives have a fitted effect of over 60% in size
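KB-V1 MDR subline cells in DMEM (phenol-red free, 10% FBS) exposed to compounds in qHTS concentration series for 72 h at 37 degrees C. Viability read by CellTiter-Glo luminescence; concentration-effect curves fitted after normalization and correction.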
KB-3-1 cytotox: KB-3-1 parental cell cytotoxicity; KB-3-1 viability, CellTiter-Glo ATP luminescence, 72 h; hit rate 1.4% among 400,000; Potency, µM (top dose mostly 46.1 µM), usual class: cytotoxic; further: nearly all actives have a fitted effect of over 60% in size
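KB-3-1 cells, DMEM (no phenol red) + 10% FBS; compound by pin transfer, 72 h, 37 °C. Readout: CellTiter-Glo luminescence after 10 min. Data normalized, curve-fitted.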
HT1080-NT tox: kills 2HG-producing HT-1080-NT fibrosarcoma cells; Potency, µM (titrated, usually from 46.1 µM), without a hit: at the top dose activity, negative = less viability, usual class: cytotoxic; hit rate 1.6% among 360,000; HT-1080-NT fibrosarcoma viability, CellTiter-Glo ATP luminescence, 48 h;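 further: NT is the 2HG producing partner of a matched IDH1 knockdown line; 0% = DMSO-treated cells and -100% = media-only wells without cells; nearly all actives have a fitted effect of over 55% in size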
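Viability of the 2HG-overproducing fibrosarcoma line after 48 hours of compound exposure at 37 degrees C was determined by luminescence with CellTiter-Glo, and concentration-effect curves were then fitted and categorized.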
TDP1 cell CPT: growth inhibition of DT40 Tdp1-/-;hTDP1 cells with camptothecin (screen for TDP1 inhibitors) | hit rate 12% among 420,000 | chicken DT40 Tdp1-/-;hTDP1 cells + 20 nM CPT, ATP luminescence, 48 h | Potency, µM (series often up to 46.2 µM), for the others: top-dose activity change, negative = growth inhibition, usual class: inhibitors; further: nearly all actives have a fitted effect of over 55% in size
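Cell growth measured by CellTiter-Glo luminescence after a minimum 48 h, 37 C compound exposure with 20 nM CPT in Tdp1-knockout DT40 cells stably expressing hTDP1, seeded 400/well; qHTS titration format.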
HT1080 IDH1KD tx: toxicity to HT-1080 IDH1 knockdown cells (counter line); HT-1080 IDH1 knockdown viability, ATP luminescence, 48 h; Potency, µM (highest dose often 46.1 µM), inactives show at the top dose activity, negative = toxicity, actives largely listed as cytotoxic; hit rate 2% among 360,000;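 further: 0% = DMSO wells and -100% = cell-free medium wells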
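Knockdown cells (IDH1KD HT-1080) received compounds 2 h after plating at 750 cells/well and were kept 48 h at 37 °C in 5% FBS RPMI. A CellTiter-Glo luminescence read gave % activity for curve fitting.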
TDP1 cell noCPT: qHTS for Inhibitors of human tyrosyl-DNA phosphodiesterase 1 (TDP1): qHTS in cells in absence of CPT; Potency, µM (doses to about 46.2 µM), without a hit: at the top dose activity change, negative = growth inhibition, actives largely listed as inhibitors; hit rate 15% among 420,000; DT40 Tdp1-/- hTDP1 cells, no CPT, ATP luminescence, 48 h; further: nearly all actives have a fitted effect of over 55% in size
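Chicken DT40 Tdp1-/- cells stably complemented with human TDP1 were seeded at 400 cells/well with DMSO in place of 20 nM camptothecin. After compound pinning, cells grew at least 48 hr at 37 °C; viability read by CellTiter-Glo luminescence.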
The depositor's hits bear a star; [ ] = another dose, or the depositor's remark. The call rests on the fitted dose curve; in most records, active means well fitted curve in the direction sought with a large enough effect; inconclusive means small, poorly fitted or top-dose-only effect, or another doubt; inactive means no such curve, though single readings can be large; an effect the other way counts as inactive or inconclusive. Unless noted, on the % scale 0 is the no-effect control and ±100 the full control effect; potency means the concentration at half of the fitted maximal effect.

What do the screens show for `COc1ccccc1N1CCN(c2ncnc3c2nnn3C)CC1`?
KB-V1 MDR tox: inactive; KB-3-1 cytotox: inactive; TDP1 cell CPT: inconclusive; TDP1 cell noCPT: inconclusive

Results for O=C(NCCN1CCCCC1)c1ccc(F)cc1Cl ?
KB-V1 MDR tox: inactive; KB-3-1 cytotox: inactive; HT1080-NT tox: -5%; TDP1 cell CPT: -14%; HT1080 IDH1KD tx: -14%; TDP1 cell noCPT: 25%

What do the screens show for `Cc1ccc(-c2ccc(CN3C(C(C)C)C(=O)N(Cc4cn(CCC5OCCO5)nn4)CCS3(=O)=O)cc2)c(C)c1` (stereo not drawn)?
KB-V1 MDR tox: inconclusive; KB-3-1 cytotox: inconclusive; HT1080-NT tox: inconclusive; TDP1 cell CPT: 9.2µM*; HT1080 IDH1KD tx: 23µM*; TDP1 cell noCPT: 18µM*

How did C[C@H](CO)N1C[C@H](C)[C@@H](CN(C)S(=O)(=O)c2ccc(F)cc2)Oc2ccc(NS(=O)(=O)c3ccccc3)cc2C1=O do in these assays?
KB-V1 MDR tox: inconclusive; KB-3-1 cytotox: inactive; HT1080-NT tox: 1%; TDP1 cell CPT: 1%; HT1080 IDH1KD tx: 0%; TDP1 cell noCPT: -5%

How did CC1CCN(S(=O)(=O)c2ccc3c(c2)N(CC(=O)Nc2ccc(F)c(Cl)c2)C(=O)CO3)CC1 do in these assays?
TDP1 cell CPT: 23µM*; TDP1 cell noCPT: 15µM*

Results for COc1cc(OC)cc(C(=O)N2CCCc3ccccc32)c1 ?
KB-V1 MDR tox: inactive; KB-3-1 cytotox: inactive; HT1080-NT tox: inconclusive; TDP1 cell CPT: 16µM*; HT1080 IDH1KD tx: -2%[9.24 µM]; TDP1 cell noCPT: inconclusive

How did CN(CC(=O)N1CCN(c2cccc(Cl)c2)CC1)S(=O)(=O)c1cnc[nH]1 do in these assays?
KB-V1 MDR tox: inactive; KB-3-1 cytotox: inactive; HT1080-NT tox: 6%; TDP1 cell CPT: 3%; HT1080 IDH1KD tx: 5%; TDP1 cell noCPT: 3%

What do the screens show for `CSCC[C@@H](C(=O)NCCCCCCCCCCC(=O)N1CCNCC1)n1cc(CCO)nn1`?
KB-V1 MDR tox: inactive; KB-3-1 cytotox: inactive; HT1080-NT tox: 3%; TDP1 cell CPT: -24%; HT1080 IDH1KD tx: 6%; TDP1 cell noCPT: inconclusive

How did COc1ccc(-n2c(=O)c3ccc(C(=O)NCc4ccc(C)cc4)cc3n(CC(=O)Nc3ccc(C)cc3)c2=O)cc1 do in these assays?
KB-V1 MDR tox: inactive; KB-3-1 cytotox: inactive; TDP1 cell CPT: inconclusive; TDP1 cell noCPT: 21µM*

What do the screens show for `Cc1ccc(N2CC(C(=O)Nc3c4c(nn3C(C)(C)C)CS(=O)(=O)C4)CC2=O)cc1C` (stereo not drawn)?
HT1080-NT tox: -5%; TDP1 cell CPT: -19%; HT1080 IDH1KD tx: -1%; TDP1 cell noCPT: -16%

How did CC(C(=O)NCc1cccs1)N1CCN(S(=O)(=O)c2ccc3c(c2)OCCCO3)CC1 (stereo not drawn) do in these assays?
KB-V1 MDR tox: inactive; KB-3-1 cytotox: inactive; HT1080-NT tox: 2%; TDP1 cell CPT: inconclusive; HT1080 IDH1KD tx: -1%; TDP1 cell noCPT: inconclusive

What do the screens show for `O=C(NC(=S)Nc1ccccc1N1CCCCC1)c1cccs1`?
KB-V1 MDR tox: inconclusive; KB-3-1 cytotox: inactive; HT1080-NT tox: -14%; TDP1 cell CPT: 16µM*; HT1080 IDH1KD tx: inconclusive; TDP1 cell noCPT: 21µM*

How did CCOC(=O)Cn1c2c(c(=N)c3ccccc31)CCC2 do in these assays?
KB-V1 MDR tox: inconclusive; KB-3-1 cytotox: inactive; HT1080-NT tox: 0%; TDP1 cell CPT: -10%; HT1080 IDH1KD tx: 8%; TDP1 cell noCPT: -18%

How did CCOC(=O)Cn1c2c(c(=N)c3c1CCC3)CCC2 do in these assays?
KB-V1 MDR tox: inactive; KB-3-1 cytotox: inconclusive; HT1080-NT tox: -4%; TDP1 cell CPT: -8%; HT1080 IDH1KD tx: -23%; TDP1 cell noCPT: -7%

What do the screens show for `Cc1cc(C(=O)NCCc2ccc(S(N)(=O)=O)cc2)c(C)o1`?
KB-V1 MDR tox: inactive; KB-3-1 cytotox: inactive; HT1080-NT tox: -2%; TDP1 cell CPT: 1%; HT1080 IDH1KD tx: 1%; TDP1 cell noCPT: -24%

How did Nc1ccc2nc(-c3ccc(N)c(Cl)c3)[nH]c2c1 do in these assays?
KB-V1 MDR tox: inactive; KB-3-1 cytotox: inactive; HT1080-NT tox: -21%; TDP1 cell CPT: 6.5µM*; HT1080 IDH1KD tx: -9%; TDP1 cell noCPT: 8.2µM*
